The values below come from PubChem BioAssay (Tox21).

Assay [1] in a line: qHTS assay to identify small molecule antagonists of the estrogen related receptor (ERR) signaling pathway from Tox21 library - cell viability counter screen (AID 1224834). Note: nearly all actives have a fitted effect of over 30% in size. An outline of the steps:
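ERR reporter cells, 2,000 per well, rested 6 h, then exposed to compound in DMSO for 17.5 hours at 37 C. Viability read as fluorescence after 30 min with CellTiter-Fluor.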
Background: qHTS replaces the single test concentration by a dilution series.

In assay [2] the target is Luciferin 4-monooxygenase (Photinus pyralis) (UniProt P08659). As to the kind of experiment: qHTS assay to identify small molecule inhibitors of firefly luciferase (AID 1224835). Note: nearly all actives have a fitted effect of over 25% in size. Note: potency is the fitted concentration of half-maximal effect. The procedure, abridged: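 Biochemical qHTS: compounds run as interplate titrations against purified firefly enzyme, with D-luciferin and ATP each at its KM concentration. Light output recorded by CCD imaging.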
Luciferin 4-monooxygenase (Photinus pyralis), sequence (P08659 whole entry, looked up): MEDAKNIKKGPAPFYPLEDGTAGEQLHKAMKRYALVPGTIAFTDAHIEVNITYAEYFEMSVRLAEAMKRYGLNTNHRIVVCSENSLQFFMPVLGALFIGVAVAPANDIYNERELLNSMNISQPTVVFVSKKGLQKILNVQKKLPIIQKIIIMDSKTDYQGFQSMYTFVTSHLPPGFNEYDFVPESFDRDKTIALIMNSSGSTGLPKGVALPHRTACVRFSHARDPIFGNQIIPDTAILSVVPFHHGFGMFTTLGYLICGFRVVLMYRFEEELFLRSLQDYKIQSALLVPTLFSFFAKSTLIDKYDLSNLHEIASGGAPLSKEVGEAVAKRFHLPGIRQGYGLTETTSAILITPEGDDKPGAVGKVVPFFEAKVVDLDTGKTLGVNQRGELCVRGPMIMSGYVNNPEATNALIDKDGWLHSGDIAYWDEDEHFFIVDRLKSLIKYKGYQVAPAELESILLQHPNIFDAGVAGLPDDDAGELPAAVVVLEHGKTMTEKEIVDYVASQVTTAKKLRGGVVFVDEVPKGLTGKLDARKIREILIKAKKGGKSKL

Assay [3] is described as follows: qHTS assay to identify small molecule agonists of the constitutive androstane receptor (CAR) signaling pathway - cell viability counter screen (AID 1224836). Note: nearly all actives have a fitted effect of over 45% in size. The procedure, abridged: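 Using CellTiter-Fluor, viability of HepG2 cells harbouring hCAR and CYP2B6-2.2kb was measured following 23 h incubation with a 15-concentration compound series plus PK11195 (0.75 uM final).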

The nature of assay [4]: qHTS assay to identify small molecule antagonists of the constitutive androstane receptor (CAR) signaling pathway - cell viability counter screen (AID 1224837). Note: nearly all actives have a fitted effect of over 45% in size. The procedure, abridged: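 HepG2 cells stably carrying hCAR and CYP2B6-2.2kb reporter, stimulated with 50 nM CITCO and compounds at 15 concentrations for 23 h at 37 C. Viability measured by CellTiter-Fluor fluorescence.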

Assay [5] can be described thus: qHTS assay to identify small molecule antagonists of the estrogen related receptor signaling pathway with the pleiotropic PPARgamma coactivator (PGC) from Tox21 10K library - cell viability counter screen (AID 1224840; active = well fitted cell-killing curve with a large enough effect in the repeat runs, not every such curve was filed as active; note: nearly all actives have a fitted effect of over 40% in size). The procedure, abridged: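 PGC/ERR cells (2,000/well) plated 6 h, then compound-treated for 17.5 h at 37 C. Viability measured by CellTiter-Fluor fluorescence after 30 min at 37 C, multiplexed with the pathway assay.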

Assay [6] can be described thus: qHTS assay to identify small molecule antagonists of the estrogen related receptor signaling pathway with the pleiotropic PPARgamma coactivator (PGC) from Tox21 10K library (AID 1224841; call rule not given here; note: actives are mostly falling curves and most rising ones were filed inactive; nearly all actives have a fitted effect of over 50% in size). The procedure, abridged: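 PGC/ERR cell line, 2,000 cells/well, pre-incubated 6 hours at 37 C, then exposed to compounds for 18 hours at 37 C; luciferase read with One-Glo luminescence after 30 min at room temperature.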

Assay [7] in a line: qHTS assay to identify small molecule agonists of the estrogen related receptor signaling pathway with the pleiotropic PPARgamma coactivator (PGC) from Tox21 10K library (AID 1224842). Note: nearly all actives have a fitted effect of over 15% in size. The procedure, abridged:
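PGC/ERR reporter cell line, 2,000 cells per well, incubated 6 h at 37 C before 23 nL compound in DMSO was added. After 18 h at 37 C, One-Glo luminescence read following 30 min at room temperature.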

Assay [8] addresses Thyrotropin receptor (Homo sapiens) (UniProt P16473). As to the kind of experiment: qHTS assay to identify small molecule agonists of the thyroid stimulating hormone receptor (TSHR) signaling pathway (AID 1224843; calls by dose curve; note: nearly all actives have a fitted effect of over 45% in size; note: potency is the fitted concentration of half-maximal effect). The procedure, abridged: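 Steps: seed 800 TSHR-HEK293 cells per well; add test compound and hold 30 min at ambient temperature; dispense cAMP-d2 then anti-cAMP cryptate; incubate 1 h at ambient; measure fluorescence intensity.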

Assay [9] can be described thus: qHTS assay to identify small molecule agonists of the hypoxia (HIF-1) signaling pathway - cell viability counter screen (AID 1224844; calls by dose curve; note: nearly all actives have a fitted effect of over 50% in size). An outline of the steps: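 HRE-bla ME-180 cells, 2,000/well in 0.5% dialyzed FBS medium, treated 17 h at 37C with compounds. Viability read in the same wells as the bla reporter, by CellTiter-Glo luminescence after 30 min at room temperature.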

Assay [10] is described as follows: qHTS assay to identify small molecule agonists of the hypoxia (HIF-1) signaling pathway (AID 1224846; active = well fitted activation curve with a large enough effect in the signal ratio in the repeat runs, not every such curve was filed as active; the % refers to the signal ratio). The procedure, abridged:
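HRE-bla ME-180 beta-lactamase reporter cells in medium with 0.5% dialyzed FBS, pre-incubated 5 h then exposed to compounds 17 h at 37C, 5% CO2; reporter induction read with CCF4-AM FRET substrate.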

Assay [11] is described as follows: qHTS assay to identify small molecule antagonists of the estrogen related receptor (ERR) signaling pathway from Tox21 library (AID 1224848). Note: nearly all actives have a fitted effect of over 50% in size. The procedure, abridged: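 Luminescent reporter read-out (ONE-Glo) from NTP's ERR cell line after 18 h treatment at 37 C with DMSO-dissolved Tox21 compounds; cells pre-plated 6 h beforehand at 2,000 per well.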
Assay [12] can be described thus: qHTS assay to identify small molecule agonists of the estrogen related receptor (ERR) signaling pathway from Tox21 library (AID 1224849; calls by dose curve; note: nearly all actives have a fitted effect of over 15% in size). Conditions: ERR reporter cell line, ONE-Glo luciferase, 18 h. The procedure, abridged: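 ERR reporter cells (NTP line) pre-incubated 6 hours at 37 C, then exposed to compounds for 18 hours at 37 C. ONE-Glo luciferase luminescence was read after 30 minutes at room temperature.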

Assay [13] can be described thus: qHTS RealTime-Glo MT Cell Viability Assay in HepG2 cells - 24 hour (AID 1224867). Note: nearly all actives have a fitted effect of over 50% in size. An outline of the steps:
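Viability was tracked continuously by NanoLuc luminescence from prosubstrate reduced by living HepG2 cells, at successive time points over 40 h of compound exposure. Cells with reagent were preincubated 5 h at 37 °C before compound addition.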

A short description of assay [14]: qHTS RealTime-Glo MT Cell Viability Assay in HEK293 cells - 32 hour (AID 1224868). An outline of the steps:
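Viability tracked continuously by luminescence as live cells reduce a prosubstrate for NanoLuc; HEK293 cells preincubated 5 h, compound-treated at 37 C, and read at 0, 8, 16, 24, 32 and 40 h.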

A short description of assay [15]: A CellTox Green Cytotoxicity Assay to monitor cytotoxicity in HEK293 cells - 0 hour (AID 1224869). Note: nearly all actives have a fitted effect of over 50% in size. The procedure, abridged:
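HEK293 cells, 600/well, were preincubated 5 hours and then exposed to compounds at 37 C for up to 40 hours. A cell-impermeant cyanine dye staining dead-cell DNA was read by fluorescence at 0, 8, 16, 24, 32 and 40 h time points.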

Assay [16] has as its target Nuclear receptor subfamily 1 group I member 3 (Homo sapiens) (UniProt Q14994). As to the kind of experiment: qHTS assay to identify small molecule antagonists of the constitutive androstane receptor (CAR) signaling pathway (AID 1224838). Note: nearly all actives have a fitted effect of over 40% in size. An outline of the steps:
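HepG2 cells stably carrying hCAR and a CYP2B6-2.2kb luciferase reporter, seeded 4 hrs before compound (15 concentrations). Stimulated with 50 nM CITCO for 24 hr at 37 C. ONE-Glo luminescence read after 30 min at room temperature.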

Assay [17] has the same target. As to the kind of experiment: qHTS assay to identify small molecule agonists of the constitutive androstane receptor (CAR) signaling pathway (AID 1224839). Note: nearly all actives have a fitted effect of over 15% in size. Note: potency is the fitted concentration of half-maximal effect. The procedure, abridged:
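Double-stable HepG2 cells (hCAR, CYP2B6-2.2kb) seeded 4 h before compound addition. Exposure 24 h with 0.75 uM PK11195 final. Luciferase detected by ONE-Glo.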

The nature of assay [18]: qHTS assay to identify small molecule agonists of H2AX (AID 1224845; active = well fitted activation curve with a large enough effect in the signal ratio in the repeat runs, not every such curve was filed as active; the % refers to the signal ratio). The procedure, abridged: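 Wild-type CHO-K1 cells, plated overnight, exposed 3hr at 37C to 15 concentrations (0.76% DMSO final). Lysed, then HTRF anti-pH2AX (S139) cryptate and anti-H2AX-d2 antibodies, 24 hr room temperature; 665/620 nm emission read.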
Assay [19] in a line: qHTS assay to identify small molecule agonists of H2AX - cell viability counter screen (AID 1224847; calls by dose curve; note: nearly all actives have a fitted effect of over 30% in size; note: potency is the fitted concentration of half-maximal effect). An outline of the steps: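 Quantitative HTS viability measurement: CHO-K1 wild-type cells in serum (10% FBS) medium, short 3 hr drug exposure at 37C with 0.76% DMSO, CellTiter-Glo luminescent detection.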

Where “and” joins values, the source holds several entries; their conditions need not be identical. Equal entries are not always repeated. Results filed as inconclusive are left out. A structure can be active in one record and inactive in another. Calls of active or inactive are those of the source. Unless noted, calls come from the whole dose curve; as a rule, active = well fitted curve in the direction sought with a large enough effect in the repeat runs; inconclusive = weak or mixed curves; inactive = no such curve, though single readings can be large; an effect the other way counts as inactive or inconclusive.
% is set by controls: 0 for no effect and ±100 for the full control effect.

Thyrotropin receptor (Homo sapiens), sequence (P16473 whole entry, looked up): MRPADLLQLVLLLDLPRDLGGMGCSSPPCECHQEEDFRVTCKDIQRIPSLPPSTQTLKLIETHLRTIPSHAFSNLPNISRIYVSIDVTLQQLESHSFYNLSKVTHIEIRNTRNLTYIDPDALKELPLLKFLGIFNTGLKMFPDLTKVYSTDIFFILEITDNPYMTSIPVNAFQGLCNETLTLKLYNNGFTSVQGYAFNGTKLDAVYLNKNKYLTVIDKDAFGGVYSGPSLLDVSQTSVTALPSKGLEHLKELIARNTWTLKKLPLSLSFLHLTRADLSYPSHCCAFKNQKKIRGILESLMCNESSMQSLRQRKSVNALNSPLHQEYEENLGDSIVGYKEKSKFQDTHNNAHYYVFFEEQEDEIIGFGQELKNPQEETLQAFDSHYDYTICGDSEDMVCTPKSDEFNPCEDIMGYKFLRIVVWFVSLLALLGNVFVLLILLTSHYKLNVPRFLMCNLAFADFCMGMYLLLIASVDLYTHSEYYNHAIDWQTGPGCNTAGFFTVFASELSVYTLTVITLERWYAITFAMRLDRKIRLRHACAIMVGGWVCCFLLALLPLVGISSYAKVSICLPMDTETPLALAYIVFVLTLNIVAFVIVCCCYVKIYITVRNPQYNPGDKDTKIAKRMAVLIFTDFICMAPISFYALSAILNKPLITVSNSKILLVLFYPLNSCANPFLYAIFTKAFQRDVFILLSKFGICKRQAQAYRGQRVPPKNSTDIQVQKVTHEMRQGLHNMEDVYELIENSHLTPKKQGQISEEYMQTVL
Nuclear receptor subfamily 1 group I member 3 (Homo sapiens), sequence (Q14994 whole entry, looked up): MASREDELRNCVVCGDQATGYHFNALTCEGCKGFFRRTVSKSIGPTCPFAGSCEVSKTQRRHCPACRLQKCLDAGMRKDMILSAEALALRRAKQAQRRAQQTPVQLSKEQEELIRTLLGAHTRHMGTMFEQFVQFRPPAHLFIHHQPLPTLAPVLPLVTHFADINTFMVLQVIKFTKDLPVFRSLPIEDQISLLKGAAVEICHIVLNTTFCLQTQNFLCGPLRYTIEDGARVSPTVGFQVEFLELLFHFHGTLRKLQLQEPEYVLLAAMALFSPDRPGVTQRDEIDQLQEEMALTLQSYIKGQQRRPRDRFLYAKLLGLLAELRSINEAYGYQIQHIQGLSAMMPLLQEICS

For the compound `Cc1ccc(OP(=O)(Oc2ccc(C)cc2)Oc2ccc(C)cc2)cc1`, the Potency entry in assay [1], in assay [2], in assay [3], in assay [4], in assay [5] and in assay [6] was “inactive” in each case. Besides, the Potency entry in assay [7], in [9], in [11], in assay [13], in assay [14] and in [15] was “inactive” each time. The Potency in assay [8] is 12.2 µM (active) and 30.6 µM (active). Also, the compound was called inactive in assay [10]. For the same compound, in assay [12] (at 92.4 µM (top of the series)), the activity change, positive = activation was -19.4% (inactive) and -4.77% (inactive).
As for `O=C(NC(=O)c1c(F)cccc1F)Nc1ccc(Cl)cc1`, the Potency result in assay [1], in assay [2], in [3], in assay [4], in assay [16] and in assay [5] was “inactive” in each case. In addition, the Potency result in [8], in [9], in [18], in assay [19], in [13] and in assay [15] was “inactive” throughout. Moreover, the Potency result in [17] is “inactive and 1.22 µM (active)”. Further, the outcome in assay [10] was inactive.
Take `CCCCCCCCOC(=O)c1ccccc1C(=O)OCCCCCCCC`: the Potency result in [1], in [2], in [3], in [4], in assay [16] and in [5] was “inactive” in each case. Besides, the Potency entry in assay [8], in [9], in [19], in assay [13], in assay [14] and in [15] was “inactive” in each case. Also, the Potency entry in assay [17] is “inactive and 17.2 µM (active)”. The result in [10] was inactive.
On to `CCC(C)(C)c1ccc(O)cc1`, for which the Potency result in assay [1], in assay [3], in [4], in assay [5], in [6] and in assay [7] was “inactive” throughout. Moreover, the Potency entry in assay [8], in assay [9], in assay [18], in assay [11], in assay [13] and in assay [14] was “inactive” in each case. The Potency result in assay [15] is “inactive”. Also, the Potency in assay [2] is 40.4 µM (active) and 63.3 µM (active); in [19], 80 µM (active). For the same compound, the compound was classed as inactive in assay [10]. Moreover, the activity change, positive = activation was -6.2% (inactive) in assay [12] (at 42.5 µM (top of the series)); -16.7% (inactive) and -1.98% (inactive) in assay [12] (at 92.4 µM (top of the series)).
For the compound `CC(C)=CC1C(C(=O)OCc2coc(Cc3ccccc3)c2)C1(C)C` (stereo unspecified), the Potency entry in assay [1], in assay [2], in [3], in assay [4], in [16] and in assay [5] was “inactive” throughout. Besides, the Potency result in [9], in assay [18], in assay [13], in assay [14] and in assay [15] was “inactive” throughout. Moreover, the Potency in assay [17] was 34.4 µM (active) and 27.3 µM (active). For the same compound, in [10], the result was inactive.
For `CNC(=O)N(C)c1nnc(C(C)(C)C)s1`, the Potency entry in assay [1], in assay [2], in [3], in assay [4], in [16] and in assay [17] was “inactive” in each case. Besides, the Potency result in [5], in [8], in [9], in [19], in assay [13] and in assay [14] was “inactive” each time. For the same compound, the Potency result in assay [15] is “inactive”.
`Nc1ccncc1`: the Potency result in assay [1], in [2], in assay [3], in assay [4], in assay [16] and in assay [17] was “inactive” throughout. Besides, the Potency result in assay [5], in assay [8], in [9], in assay [18], in [19] and in assay [13] was “inactive” each time. The Potency result in [14] and in assay [15] was “inactive” throughout.
